Test results reported in PubChem BioAssay (NCATS).
Results filed as inconclusive are left out. Unmarked numbers belong to inactive results. Active and inactive are the calls of the source. The call rests on the fitted dose curve; in most records, active means well fitted inhibition curve with a large enough effect in the repeat runs; inconclusive means weak or mixed curves; inactive means flat fitted curve, though single readings scatter.

Biological target: Cytochrome P450 2D6 (Homo sapiens) (UniProt P10635)
Sequence (P10635 whole entry, looked up): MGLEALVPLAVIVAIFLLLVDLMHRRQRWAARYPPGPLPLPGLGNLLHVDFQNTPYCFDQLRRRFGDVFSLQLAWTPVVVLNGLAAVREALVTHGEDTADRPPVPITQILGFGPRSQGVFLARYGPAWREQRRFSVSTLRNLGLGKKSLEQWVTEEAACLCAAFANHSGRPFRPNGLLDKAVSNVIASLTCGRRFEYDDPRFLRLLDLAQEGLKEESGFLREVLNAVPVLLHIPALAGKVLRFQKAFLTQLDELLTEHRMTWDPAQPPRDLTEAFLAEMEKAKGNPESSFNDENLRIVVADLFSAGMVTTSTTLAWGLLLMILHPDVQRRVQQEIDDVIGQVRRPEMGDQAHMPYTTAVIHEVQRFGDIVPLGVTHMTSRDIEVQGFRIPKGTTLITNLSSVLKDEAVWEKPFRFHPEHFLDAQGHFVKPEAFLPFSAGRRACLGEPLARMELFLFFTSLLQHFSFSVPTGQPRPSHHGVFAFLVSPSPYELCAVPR
Assay: Cytochrome P450 family 2 subfamily D member 6 (CYP2D6) small molecule antagonists: luciferase biochemical (cell-free) qHTS assay (AID 1645840); further: nearly all actives have a fitted effect of over 55% in size
Conditions: P450-Glo CYP2D6 enzyme, luciferin luminescence, 1 h; series mostly up to 57.4 µM; activity change, negative = inhibition: at the top concentration
Outline: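 P450-Glo luminescent screen: recombinant CYP2D6 enzyme–proluciferin substrate mix preincubated with compound 10 min at room temperature, then NADPH regeneration added for 1 h at room temperature. Detection reagent added for 20 min; luciferin light read as relative luminescence units.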
On the % scale 0 is the no-effect control and ±100 the full control effect; potency means the concentration at half of the fitted maximal effect.

| SMILES | activity change, negative = inhibition | Potency |
| --- | --- | --- |
| Nc1c[n+](N2CCOCC2)no1 | 0.507% |  |
| O=C(O)Cc1ccccc1Oc1ccc(Cl)cc1Cl | 9.09% |  |
| O=C1NCCN1CCN1CCC(c2cn(-c3ccc(F)cc3)c3ccc(Cl)cc23)CC1 |  | 1.55 µM (active) |
| CC(=O)/C=C/C=C1/C2CCC(C2)C1(C)C (centres undefined) |  | 17.4 µM (active) |
| CC(=O)[C@@]1(O)CC[C@H]2[C@@H]3C[C@H](C)C4=CC(=O)CC[C@]4(C)[C@H]3CC[C@@]21C | -12.8% |  |
| CCCc1ccc(OCC(=O)N2CCN(C(=O)COc3ccc(CCC)cc3OC)CC2)c(OC)c1 | 5.61% |  |
| O=C(OCC(COC(=O)c1cccnc1)(COC(=O)c1cccnc1)COC(=O)c1cccnc1)c1cccnc1 | 0.326% |  |
| CC(Oc1c(Cl)cccc1Cl)C1=NCCN1 (centres undefined) |  | 8.71 µM (active) |
| CCCCCCCCCCCCCCCC[N+](C)(C)Cc1ccccc1 |  | 0.195 µM (active) |
| OC1(c2ccc(Cl)cc2)CCNCC1 |  | 15.5 µM (active) |
| Cc1cccc(N(C)C(=S)Oc2ccc3c(c2)CCC3)c1 | 0.557% |  |
| COC(=O)/C=C(/C)N | -3.72% |  |
| Nc1c(I)cc(I)c(C(=O)N(CCC(=O)O)c2ccccc2)c1I | 12.7% |  |
| O=S(=O)(O)c1ccc2nc(-c3ccccc3)[nH]c2c1 |  | 9.77 µM (active) |
| Clc1ccc2c(c1)Nc1ccccc1S2 | -27.2% |  |
| COc1ccc([C@@H]2Sc3ccccc3NC(=O)[C@@H]2O)cc1 |  | 13.8 µM (active) |
| O=C(O)CCC(=O)OC[C@@H](NC(=O)C(Cl)Cl)[C@H](O)c1ccc([N+](=O)[O-])cc1 | 14.5% |  |
| O=c1[nH]sc2cc(Cl)ccc12 | 0.408% |  |
| OC(CCCN1CCCCC1)(c1ccccc1)c1ccccc1 |  | 0.138 µM (active) |
